Inconclusive results are not listed. The source made the active and inactive calls. The calls were made as follows: active = hit-call score of the fitted dose curve at least 0.9, where 1 is the maximum; inconclusive = response in the unintended direction; inactive = score below 0.9.

For experiment [1], the target named is human Aurora Kinase A - serine/threonine-protein Kinase 6 (AurA), AURKA (gene 6790) (UniProt O14965). Put plainly: NVS_ENZ_hAurA: NovaScreen (NVS) Enzymatic Assay for human Aurora Kinase A - serine/threonine-protein Kinase 6 (AurA) (AID 2283142). The procedure, abridged:
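Cell-free enzymatic assay with human Aurora A, 1 hour after dosing. Fluorescent substrate turnover detected after electrophoretic mobility shift separation of substrate and product. Screened at 25 uM, actives retested in concentration-response up to 50 uM.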

Experiment [2] has as its target human Fibroblast Growth Factor Receptor 1 (FGFR1), FGFR1 (gene 2260) (UniProt P11362). Description: NVS_ENZ_hFGFR1: NovaScreen (NVS) Enzymatic Assay for human Fibroblast Growth Factor Receptor 1 (FGFR1) (AID 2283159).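 As to AC50: hits lower the signal so potencies describe inhibitors of the kinase.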 A digest of the protocol:
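Cell-free recombinant kinase with fluorescent substrate, product separated by electrophoretic mobility shift; read 1 hour after dosing, loss of signal relative to DMSO. Initial screen in duplicate at 25 uM, actives followed in concentration series.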

For experiment [3], the target named is human Janus Kinase 2 (Jak2), JAK2 (gene 3717) (UniProt O60674). Description: NVS_ENZ_hJak2: NovaScreen (NVS) Enzymatic Assay for human Janus Kinase 2 (Jak2) (AID 2283169). The procedure, abridged: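 Cell-free recombinant human JAK2 enzyme activity assay, fluorescence/electrophoretic mobility shift read 1 h after dosing. Screened in duplicate at 25 uM, then concentration-response up to 50 uM; activity as signal loss relative to DMSO.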
Chain of human Janus Kinase 2 (Jak2), JAK2 (gene 3717) (O60674 whole entry, looked up): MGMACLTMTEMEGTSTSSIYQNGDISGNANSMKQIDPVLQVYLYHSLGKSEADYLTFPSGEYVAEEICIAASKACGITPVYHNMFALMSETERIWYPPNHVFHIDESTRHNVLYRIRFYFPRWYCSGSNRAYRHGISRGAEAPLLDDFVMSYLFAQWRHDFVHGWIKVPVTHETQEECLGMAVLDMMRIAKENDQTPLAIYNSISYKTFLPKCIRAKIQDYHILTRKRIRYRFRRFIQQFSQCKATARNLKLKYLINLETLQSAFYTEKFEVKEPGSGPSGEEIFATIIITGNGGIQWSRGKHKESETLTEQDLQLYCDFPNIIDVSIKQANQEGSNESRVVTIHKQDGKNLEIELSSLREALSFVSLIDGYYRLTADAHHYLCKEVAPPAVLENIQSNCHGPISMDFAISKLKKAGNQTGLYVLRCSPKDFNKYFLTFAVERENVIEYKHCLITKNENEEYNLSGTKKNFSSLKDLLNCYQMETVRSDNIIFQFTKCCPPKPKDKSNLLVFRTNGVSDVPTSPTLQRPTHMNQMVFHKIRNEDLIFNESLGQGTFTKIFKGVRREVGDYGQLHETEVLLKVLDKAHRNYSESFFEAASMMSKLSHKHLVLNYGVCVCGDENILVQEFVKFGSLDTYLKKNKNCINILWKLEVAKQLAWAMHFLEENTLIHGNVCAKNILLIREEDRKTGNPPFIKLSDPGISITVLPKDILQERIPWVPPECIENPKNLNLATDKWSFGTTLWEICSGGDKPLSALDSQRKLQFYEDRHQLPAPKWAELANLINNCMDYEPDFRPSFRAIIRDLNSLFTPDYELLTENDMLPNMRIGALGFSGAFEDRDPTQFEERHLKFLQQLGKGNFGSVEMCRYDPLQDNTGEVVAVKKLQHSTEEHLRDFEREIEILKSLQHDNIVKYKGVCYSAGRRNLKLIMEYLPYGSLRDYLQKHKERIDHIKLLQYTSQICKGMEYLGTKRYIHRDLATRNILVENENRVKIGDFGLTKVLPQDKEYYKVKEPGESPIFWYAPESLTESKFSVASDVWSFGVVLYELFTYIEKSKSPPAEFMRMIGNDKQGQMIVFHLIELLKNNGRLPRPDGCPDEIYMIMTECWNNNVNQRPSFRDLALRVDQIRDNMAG

In experiment [4] the target is human Dual Specificity Protein Phosphatase 3 (DUSP3), DUSP3 (gene 1845) (UniProt P51452). Put plainly: NVS_ENZ_hDUSP3: NovaScreen (NVS) Enzymatic Assay for human Dual Specificity Protein Phosphatase 3 (DUSP3) (AID 2283152). A digest of the protocol: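 Cell-free assay with recombinant human DUSP3 and fluorogenic substrate, read by fluorescence intensity. Primary screen ran duplicate at 25 uM; actives followed up in concentration series; loss of signal versus DMSO scored.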
Chain of human Dual Specificity Protein Phosphatase 3 (DUSP3), DUSP3 (gene 1845) (P51452 whole entry, looked up): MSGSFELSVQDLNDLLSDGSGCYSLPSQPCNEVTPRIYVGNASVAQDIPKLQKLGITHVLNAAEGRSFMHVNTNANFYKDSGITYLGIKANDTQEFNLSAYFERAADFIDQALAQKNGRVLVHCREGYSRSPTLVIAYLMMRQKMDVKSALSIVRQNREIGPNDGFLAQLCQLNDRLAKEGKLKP

The target of experiment [5] is human Colony Stimulating Factor 1 Receptor (CSF1R), CSF1R (gene 1436) (UniProt P07333). Put plainly: NVS_ENZ_hCSF1R: NovaScreen (NVS) Enzymatic Assay for human Colony Stimulating Factor 1 Receptor (CSF1R) (AID 2283150). A digest of the protocol: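 Cell-free recombinant human CSF1R kinase with fluorescent substrate, product separated by electrophoretic mobility shift; read 1 h after dosing. Primary screen at 25 uM in duplicate, actives then in concentration-response up to 50 uM, relative to DMSO.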

The target of experiment [6] is Protein deacetylase HDAC6 (Homo sapiens) (UniProt Q9UBN7). Put plainly: NVS_ENZ_hHDAC6: NovaScreen (NVS) Enzymatic Assay for human Histone Deacetylase 6 (HDAC6) (AID 2283164). The procedure, abridged: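 Recombinant human HDAC6 with fluorescent substrate, 1 h; product separated from substrate by electrophoretic mobility shift. Primary screen in duplicate at 25 uM; actives retested singly in concentration-response up to 50 uM, fitted relative to DMSO.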
Chain of Protein deacetylase HDAC6 (Homo sapiens) (Q9UBN7 whole entry, looked up): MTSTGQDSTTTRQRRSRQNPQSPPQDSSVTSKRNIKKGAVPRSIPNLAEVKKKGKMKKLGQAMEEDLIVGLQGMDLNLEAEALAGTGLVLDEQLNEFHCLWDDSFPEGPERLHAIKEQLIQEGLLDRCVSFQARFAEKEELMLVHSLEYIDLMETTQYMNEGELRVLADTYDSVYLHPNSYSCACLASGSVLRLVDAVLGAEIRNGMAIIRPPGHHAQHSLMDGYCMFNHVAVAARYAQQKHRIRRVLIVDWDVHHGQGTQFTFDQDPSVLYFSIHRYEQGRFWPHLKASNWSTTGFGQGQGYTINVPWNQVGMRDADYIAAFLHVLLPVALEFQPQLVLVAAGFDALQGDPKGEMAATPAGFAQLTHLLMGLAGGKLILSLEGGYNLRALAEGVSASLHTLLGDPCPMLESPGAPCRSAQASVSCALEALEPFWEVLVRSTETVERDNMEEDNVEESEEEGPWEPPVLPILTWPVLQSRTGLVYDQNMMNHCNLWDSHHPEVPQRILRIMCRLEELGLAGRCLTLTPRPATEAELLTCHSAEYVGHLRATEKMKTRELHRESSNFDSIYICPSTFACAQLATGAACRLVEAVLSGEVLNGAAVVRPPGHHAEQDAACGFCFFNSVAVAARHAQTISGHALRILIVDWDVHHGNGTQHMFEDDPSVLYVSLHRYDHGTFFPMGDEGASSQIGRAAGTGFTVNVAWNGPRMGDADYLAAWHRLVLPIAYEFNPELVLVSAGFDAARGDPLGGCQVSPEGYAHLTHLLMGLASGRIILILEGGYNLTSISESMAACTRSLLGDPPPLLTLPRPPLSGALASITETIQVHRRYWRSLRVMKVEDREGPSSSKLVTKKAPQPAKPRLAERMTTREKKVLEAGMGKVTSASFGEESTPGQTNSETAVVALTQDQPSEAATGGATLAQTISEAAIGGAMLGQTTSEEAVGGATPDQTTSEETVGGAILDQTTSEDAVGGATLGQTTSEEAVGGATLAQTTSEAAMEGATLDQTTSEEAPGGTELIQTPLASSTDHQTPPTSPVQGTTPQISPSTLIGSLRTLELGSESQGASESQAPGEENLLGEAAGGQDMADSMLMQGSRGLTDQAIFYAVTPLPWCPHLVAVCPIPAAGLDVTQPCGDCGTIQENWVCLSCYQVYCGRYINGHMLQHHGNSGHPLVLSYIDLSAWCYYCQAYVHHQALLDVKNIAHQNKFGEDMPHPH

Experiment [7] deals with human IkappaB Kinase alpha (IKKa), CHUK (gene 1147) (UniProt O15111). Put plainly: NVS_ENZ_hIKKa: NovaScreen (NVS) Enzymatic Assay for human IkappaB Kinase alpha (IKKa) (AID 2283167). A digest of the protocol: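 Cell-free recombinant human IKKa with fluorescent substrate, product separated by electrophoretic mobility shift; read 1 hour after dosing. Primary screen duplicate at 25 uM, actives then concentration-response up to 50 uM; loss of signal relative to DMSO.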

Experiment [8] addresses human Caspase 8 (CASP8), CASP8 (gene 841) (UniProt Q14790). Description: NVS_ENZ_hCASP8: NovaScreen (NVS) Enzymatic Assay for human Caspase 8 (CASP8) (AID 2283146). A digest of the protocol: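 E. coli-expressed enzyme was used in a cell-free fluorogenic substrate assay read 1 h after dosing. Loss of signal was scored relative to DMSO, and the primary screen was run in duplicate at 25 uM.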

Experiment [9] addresses CDK2 (gene 1017) (UniProt P24941). Description: NVS_ENZ_hCDK2: NovaScreen (NVS) Enzymatic Assay for human Cyclin-Cependent Kinase 2 (CDK2) (AID 2283144). The procedure, abridged:
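Cell-free recombinant human CDK2 with fluorescent substrate, product separated by electrophoretic mobility shift; 1 hr read. Primary screen at 25 uM in duplicate, actives retested in concentration-response up to 50 uM; loss of signal versus DMSO.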

The target of experiment [10] is human Epidermal Growth Factor Receptor (EGFR), EGFR (gene 1956) (UniProt P00533). Put plainly: NVS_ENZ_hEGFR: NovaScreen (NVS) Enzymatic Assay for human Epidermal Growth Factor Receptor (EGFR) (AID 2283151). The procedure, abridged:
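Cell-free kinase assay, fluorescence plus electrophoretic mobility shift separating substrate and product, read 1 hour after dosing; loss of signal vs DMSO. Duplicate screen at 25 uM, then concentration-response to 50 uM.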

The target of experiment [11] is human Esterase Plasma (ES), BCHE (gene 590) (UniProt P06276). Put plainly: NVS_ENZ_hES: NovaScreen (NVS) Enzymatic Assay for human Esterase Plasma (ES) (AID 2283157). A digest of the protocol:
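Esterase from human plasma, cell-free, colorimetric absorbance read 0.25 h after dosing. Screened at 25 uM in duplicate, with threshold-passing chemicals run in concentration-response up to 50 uM; loss of signal fitted versus DMSO.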

Experiment [12] addresses human Ephrin type-A Receptor 1 (EphA1), EPHA1 (gene 2041) (UniProt P21709). Put plainly: NVS_ENZ_hEphA1: NovaScreen (NVS) Enzymatic Assay for human Ephrin type-A Receptor 1 (EphA1) (AID 2283158).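 Also: activity is signal loss versus DMSO meaning EphA1 kinase inhibition.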 A digest of the protocol:
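Here the EphA1 protein is recombinant and the substrate fluorescent, with electrophoretic separation before fluorescence detection at 1 hour. Signal loss against DMSO defines activity; plate controls included; follow-up concentration series reach 50 uM.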

The target of experiment [13] is human FYN Proto-Oncogene, Src family Tyrosine Kinase (Fyn), FYN (gene 2534) (UniProt P06241). Put plainly: NVS_ENZ_hFyn: NovaScreen (NVS) Enzymatic Assay for human FYN Proto-Oncogene, Src family Tyrosine Kinase (Fyn) (AID 2283161). A digest of the protocol:
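Recombinant enzyme with fluorescent substrate, product separated by electrophoretic mobility shift; read 1 h after dosing. Duplicate 25 uM single-point screen, actives retested in concentration series; loss of signal vs DMSO.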

For experiment [14], the target named is Histone deacetylase 3 (Homo sapiens) (UniProt O15379). Description: NVS_ENZ_hHDAC3: NovaScreen (NVS) Enzymatic Assay for human Histone Deacetylase 3 (HDAC3) (AID 2283163). The procedure, abridged:
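Recombinant human HDAC3 with fluorescent substrate, 1 h after dosing; product separated from substrate by electrophoretic mobility shift and read by fluorescence. Primary screen at 25 uM in duplicate; actives (e.g. ≥30% inhibition) retested in concentration-response up to 50 uM.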

Experiment [15] addresses Glycogen synthase kinase-3 beta (Homo sapiens) (UniProt P49841). Put plainly: NVS_ENZ_hGSK3b: NovaScreen (NVS) Enzymatic Assay for human Glycogen Synthase Kinase-3 beta (GSK3b) (AID 2283165). The procedure, abridged: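 Recombinant enzyme with specific fluorescent substrate, 1 h, product separated by electrophoretic mobility shift. Primary duplicate screen at 25 uM; actives (e.g. 30% inhibition) followed in singleton concentration-response to 50 uM. Signal loss fitted versus DMSO.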

Experiment [16] deals with human Casein Kinase 1-delta (CK1D), CSNK1D (gene 1453) (UniProt P48730). Description: NVS_ENZ_hCK1D: NovaScreen (NVS) Enzymatic Assay for human Casein Kinase 1-delta (CK1D) (AID 2283148). A digest of the protocol:
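Recombinant human CK1-delta, cell-free; fluorescent substrate with electrophoretic mobility-shift separation of product, read 1 h after dosing. Single 25 uM duplicate screen, then concentration-response up to 50 uM; loss of signal vs DMSO.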

Experiment [17] concerns the target human Elastase, ELANE (gene 1991) (UniProt P08246). Description: NVS_ENZ_hElastase: NovaScreen (NVS) Enzymatic Assay for human Elastase (AID 2283153). The procedure, abridged:
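Cell-free elastase from human neutrophils, 1.5 h after dosing, activity read by absorbance. Primary screen in duplicate at 25 uM; hits (e.g., 30% inhibition) rerun in singleton concentration-response up to 50 uM, fitted versus DMSO.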

In experiment [18] the target is human Ephrin type-B Receptor 1 (EphB1), EPHB1 (gene 2047) (UniProt P54762). Put plainly: NVS_ENZ_hEphB1: NovaScreen (NVS) Enzymatic Assay for human Ephrin type-B Receptor 1 (EphB1) (AID 2283154). A digest of the protocol:
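Cell-free kinase assay with recombinant enzyme, fluorescent substrate and electrophoretic mobility-shift separation of substrate and product; read 1 h after dosing. Single-concentration duplicate screen at 25 uM; loss of signal versus DMSO baseline.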

Chain of human Esterase Plasma (ES), BCHE (gene 590) (P06276 whole entry, looked up): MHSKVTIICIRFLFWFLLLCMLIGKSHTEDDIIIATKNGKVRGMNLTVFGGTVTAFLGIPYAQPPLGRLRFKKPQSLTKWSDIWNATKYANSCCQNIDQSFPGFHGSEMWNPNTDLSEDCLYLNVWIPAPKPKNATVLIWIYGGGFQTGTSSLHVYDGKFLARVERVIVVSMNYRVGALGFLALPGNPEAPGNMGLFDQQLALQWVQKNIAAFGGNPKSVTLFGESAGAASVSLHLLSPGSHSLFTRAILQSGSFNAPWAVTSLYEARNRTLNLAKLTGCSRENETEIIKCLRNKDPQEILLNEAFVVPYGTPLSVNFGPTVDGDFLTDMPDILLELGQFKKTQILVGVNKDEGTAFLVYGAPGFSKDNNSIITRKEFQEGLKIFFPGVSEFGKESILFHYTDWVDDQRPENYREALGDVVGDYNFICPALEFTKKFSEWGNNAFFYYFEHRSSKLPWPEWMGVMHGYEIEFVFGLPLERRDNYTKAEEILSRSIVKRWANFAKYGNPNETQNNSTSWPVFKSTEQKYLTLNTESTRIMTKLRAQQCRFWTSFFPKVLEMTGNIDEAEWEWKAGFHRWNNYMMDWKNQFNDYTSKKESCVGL
Chain of human Fibroblast Growth Factor Receptor 1 (FGFR1), FGFR1 (gene 2260) (P11362 whole entry, looked up): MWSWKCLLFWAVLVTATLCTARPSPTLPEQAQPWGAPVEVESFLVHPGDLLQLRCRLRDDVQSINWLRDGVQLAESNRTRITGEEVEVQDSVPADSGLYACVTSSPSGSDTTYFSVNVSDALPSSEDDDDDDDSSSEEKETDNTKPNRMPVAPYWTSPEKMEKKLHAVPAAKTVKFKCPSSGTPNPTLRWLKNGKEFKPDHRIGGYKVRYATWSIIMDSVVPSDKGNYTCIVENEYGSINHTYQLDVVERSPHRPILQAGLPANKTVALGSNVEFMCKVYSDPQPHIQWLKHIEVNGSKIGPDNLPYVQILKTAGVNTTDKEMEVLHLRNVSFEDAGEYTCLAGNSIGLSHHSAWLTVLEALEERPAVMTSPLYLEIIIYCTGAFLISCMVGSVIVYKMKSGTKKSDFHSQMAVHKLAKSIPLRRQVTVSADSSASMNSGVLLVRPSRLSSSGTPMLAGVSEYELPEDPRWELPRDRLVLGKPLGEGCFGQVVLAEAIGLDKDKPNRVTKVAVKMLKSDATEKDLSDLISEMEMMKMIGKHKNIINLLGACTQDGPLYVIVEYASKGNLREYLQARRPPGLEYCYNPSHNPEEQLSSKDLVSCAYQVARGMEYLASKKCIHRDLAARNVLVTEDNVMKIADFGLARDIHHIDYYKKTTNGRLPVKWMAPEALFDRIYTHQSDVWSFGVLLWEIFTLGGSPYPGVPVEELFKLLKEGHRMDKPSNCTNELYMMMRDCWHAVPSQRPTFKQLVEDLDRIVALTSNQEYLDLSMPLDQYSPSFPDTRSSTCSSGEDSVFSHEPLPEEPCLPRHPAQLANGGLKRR
Chain of human Caspase 8 (CASP8), CASP8 (gene 841) (Q14790 whole entry, looked up): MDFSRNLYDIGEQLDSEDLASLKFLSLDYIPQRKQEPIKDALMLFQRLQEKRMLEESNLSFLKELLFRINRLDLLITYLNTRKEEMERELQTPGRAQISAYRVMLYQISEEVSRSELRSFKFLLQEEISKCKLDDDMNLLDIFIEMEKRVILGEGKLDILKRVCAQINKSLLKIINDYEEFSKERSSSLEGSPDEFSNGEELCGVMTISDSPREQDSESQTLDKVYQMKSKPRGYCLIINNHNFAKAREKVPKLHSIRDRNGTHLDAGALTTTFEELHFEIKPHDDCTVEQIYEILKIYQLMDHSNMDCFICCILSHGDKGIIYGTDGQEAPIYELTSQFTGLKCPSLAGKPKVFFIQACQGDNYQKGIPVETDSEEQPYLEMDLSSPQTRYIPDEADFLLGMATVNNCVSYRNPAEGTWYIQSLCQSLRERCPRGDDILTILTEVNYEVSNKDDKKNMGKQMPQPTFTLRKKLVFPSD
Chain of human Casein Kinase 1-delta (CK1D), CSNK1D (gene 1453) (P48730 whole entry, looked up): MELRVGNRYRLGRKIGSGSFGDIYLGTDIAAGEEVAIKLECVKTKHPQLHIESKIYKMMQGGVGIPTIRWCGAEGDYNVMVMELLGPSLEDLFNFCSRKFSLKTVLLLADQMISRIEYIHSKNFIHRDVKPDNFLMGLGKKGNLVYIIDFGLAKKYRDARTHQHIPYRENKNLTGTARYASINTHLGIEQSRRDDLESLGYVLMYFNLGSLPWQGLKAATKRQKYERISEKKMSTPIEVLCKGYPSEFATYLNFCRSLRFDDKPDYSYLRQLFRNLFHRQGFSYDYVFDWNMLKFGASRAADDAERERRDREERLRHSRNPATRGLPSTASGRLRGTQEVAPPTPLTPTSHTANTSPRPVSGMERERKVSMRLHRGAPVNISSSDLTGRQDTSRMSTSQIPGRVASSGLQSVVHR

Regarding `Cc1cc2c3c(c1)C(c1ccccc1)=N[C@@H](NC(=O)c1ccncc1)C(=O)N3CC2`, the compound was called inactive in [1], in experiment [2] and in experiment [3].
One may read the AC50 as the concentration at which the activity in the assay is half-maximal. As for `O=C(O)C(F)(F)C(F)(F)C(F)(F)C(F)(F)C(F)(F)C(F)(F)C(F)(F)C(F)(F)C(F)(F)F`, the AC50 in experiment [4] is 13 µM (active).
With `O=S(=O)(O)C(F)(F)C(F)(F)C(F)(F)C(F)(F)C(F)(F)C(F)(F)F`, the compound was called inactive in [5], in experiment [2], in experiment [6], in [7] and in [3].
On to `CO/C=C(/C(=O)OC)c1ccccc1COc1cccc(C(F)(F)F)n1`, for which, in experiment [8], the compound was called inactive.
Turning to `CC1=C2C[C@H]3[C@@H](CC=C4C[C@@H](O)CC[C@@]43C)[C@@H]2CC[C@]12O[C@@H]1C[C@H](C)CN[C@H]1[C@H]2C`, the result in experiment [1], in [9], in experiment [5], in experiment [10], in experiment [12] and in experiment [13] was inactive. For the same compound, the outcome in experiment [14], in experiment [6] and in experiment [15] was inactive. In addition, the AC50 in experiment [11] is 12.5 µM (active); in [2], 21.1 µM (active).
Turning to `Cc1cccc(C)c1N`, the compound was classed as inactive in experiment [16].
Regarding `CCC(C)c1cc([N+](=O)[O-])cc([N+](=O)[O-])c1O` (stereo not drawn), the compound was called inactive in [8], in experiment [16] and in experiment [2].
In the case of `ClC1=C(Cl)[C@]2(Cl)[C@@H]3[C@@H]4C[C@@H]([C@H]5O[C@@H]45)[C@@H]3[C@@]1(Cl)C2(Cl)Cl`, the compound was called inactive in experiment [8] and in [5]. Also, the results for the half-maximal activity concentration (AC50) in [4] and in experiment [17] were 46.6 µM (active) and 37.5 µM (active), respectively.
Take `CCNc1nc(NC(C)C)nc(SC)n1`: the AC50 in experiment [16] is 16.3 µM (active).
On to `CN(C)c1nc(=O)n(C2CCCCC2)c(=O)n1C`, for which the compound was classed as inactive in experiment [18].
As for `Cc1ccccc1CO[C@@H]1C[C@@]2(C(C)C)CC[C@]1(C)O2`, the result in [18] was inactive. The AC50 in [11] is 9.07 µM (active).
`O=C(N[C@H]1CN2CCC1CC2)c1cc2ccoc2cn1`: the outcome in experiment [11] was inactive.
On to `Cc1cccc([N+](=O)[O-])c1`, for which the outcome in [12] was inactive.
With `CCOCCOC(C)=O`, in experiment [6], the compound was classed as inactive.
Take `c1cc2ccc3cccc4ccc(c1)c2c34`: in experiment [6], the compound was classed as inactive.
On to `Clc1ccc(C(c2ccccc2Cl)C(Cl)(Cl)Cl)cc1` (stereo not drawn), for which the compound was classed as inactive in [3].

The record behind these values is PubChem BioAssay (EPA / NIEHS).
